Bioassay records (PubChem BioAssay)
CHO-K1 Ca PAM – counter-screen for M1 PAMs: effect in parental CHO-K1 cells; ATP EC20, Fluo-8 calcium fluorescence; 0% at ATP EC20, 100% at ATP max; activation, % at 3 µM; actives 0.02% (n = 360,000); AID 602247;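 active = activation above the run cutoff, the mean activation of all test compounds plus 3 SD, cut at about 40% in these data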;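 also: peak over basal fluorescence ratio in a 140 s read after ATP addition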
CHO-K1 Ca antag – nonselective inhibitor or artifact in parental CHO-K1 cells | ATP-induced calcium, Fluo-8 fluorescence | inhibition, % at 3 µM | actives 0.6% (n = 360,000) | AID 602250;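 active = inhibition above a per-plate cutoff, the plate's mean sample inhibition plus 3 SD, cut at about 24% in these data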;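 also: 0% = DMSO plus EC80 ATP and 100% = DMSO alone without ATP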
M1 antag – human CHRM1 antagonism; P11229; CHO-K1 hM1, Fluo-8 calcium fluorescence, ACh EC80 antagonist; inhibition, % at 3 µM; actives 1.3% (n = 360,000); AID 588852;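 active = percent inhibition above its own plate's cutoff, namely the mean of that plate's compound wells plus 3 SD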;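 also: peak over basal fluorescence ratio during 140 s after agonist addition; 0% = ACh EC80 plus DMSO and 100% = DMSO alone without agonist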
Target sequence (P11229 whole entry, looked up): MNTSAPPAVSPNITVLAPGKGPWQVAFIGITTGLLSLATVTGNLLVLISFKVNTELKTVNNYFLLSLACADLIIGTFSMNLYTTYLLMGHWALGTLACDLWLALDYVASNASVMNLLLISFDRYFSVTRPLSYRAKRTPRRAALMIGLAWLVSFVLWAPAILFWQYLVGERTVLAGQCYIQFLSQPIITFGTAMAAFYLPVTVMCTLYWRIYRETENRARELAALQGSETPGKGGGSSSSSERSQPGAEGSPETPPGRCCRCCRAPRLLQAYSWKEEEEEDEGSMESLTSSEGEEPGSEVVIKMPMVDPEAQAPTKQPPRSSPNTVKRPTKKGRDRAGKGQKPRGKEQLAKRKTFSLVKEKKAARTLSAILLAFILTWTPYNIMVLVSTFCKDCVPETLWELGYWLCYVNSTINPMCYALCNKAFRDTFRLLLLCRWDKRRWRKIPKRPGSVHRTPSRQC
CHO-K1 Ca ag – counter-screen for M1 agonists: effect in parental CHO-K1 cells; Fluo-8 calcium fluorescence; scaled to maximal ATP response, vehicle zero; activation, % at 3 µM; actives 0.48% (n = 360,000); AID 602248; in the data active = activation above about 15%;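 also: untransfected CHO-K1 host cells lacking M1 receptor as counterscreen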
CHRM1 PAM – human CHRM1 positive allosteric modulation | actives 0.088% (n = 360,000) | activation, % at 3 µM | P11229 | CHO-K1 hM1, Fluo-8 calcium fluorescence, ACh EC20; 0% = ACh EC20, 100% = maximal ACh; in the data active = activation above about 19%, passing the limit was not always enough
M1 ag – human M1 muscarinic receptor agonism | P11229 | CHO-K1 hM1, Fluo-8 calcium fluorescence, agonist mode; 0% DMSO, 100% acetylcholine EC100 | activation, % at 3 µM | actives 0.33% (n = 360,000);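 active = activation above the run's mean compound activation plus 3 SD, cut at about 16% in these data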;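 also: peak over basal fluorescence ratio within a 140 s kinetic read after compound addition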
* marks the source's active call; other numbers are inactive results. Hits are enriched below; roughly 2.3% of the tested compounds scored in any of these assays.

`CC(CN(C)C)CN1c2ccccc2CCc2ccccc21` (stereo not drawn) gave CHO-K1 Ca PAM 8, CHO-K1 Ca antag 8, M1 antag 98*, CHO-K1 Ca ag 1, CHRM1 PAM -26 and M1 ag -4.
Screening CC(C)CCN1CCN(Cc2cccc(-n3cccn3)c2)CC1CCO (stereo not drawn) returned CHO-K1 Ca PAM -9, CHO-K1 Ca antag 4, M1 antag 0, CHO-K1 Ca ag 0, CHRM1 PAM -2 and M1 ag -7.
For CCCCC(CC)CN=C(N)NC(N)=NCCCCCCN=C(N)NC(N)=NCC(CC)CCCC (stereo not drawn) the results were CHO-K1 Ca PAM 13, CHO-K1 Ca antag -1, M1 antag 88*, CHO-K1 Ca ag 3, CHRM1 PAM -25 and M1 ag 58*.
For CN(C)c1ccc(C(=O)C=Cc2ccc([N+](=O)[O-])cc2)cc1 the results were CHO-K1 Ca PAM 2, CHO-K1 Ca antag -5, M1 antag -6, CHO-K1 Ca ag 0, CHRM1 PAM 2 and M1 ag -1.
For OC1(c2cccc(C(F)(F)F)c2)CCN(c2ncnc3c2[nH]c2ccccc23)CC1 the results were CHO-K1 Ca PAM -2, CHO-K1 Ca antag 25*, M1 antag 15, CHO-K1 Ca ag 0, CHRM1 PAM -1 and M1 ag -1.
Cc1ccc(NC(=O)COc2ccc(N(C)C(=O)C(C)(C)C)cc2)cc1S(=O)(=O)N1CCCCC1 was read as CHO-K1 Ca PAM -22, CHO-K1 Ca antag 29*, M1 antag 53*, CHO-K1 Ca ag 16*, CHRM1 PAM -17 and M1 ag 2.
Screening c1ccc(C[n+]2ccc3ccccc3c2)cc1 returned CHO-K1 Ca PAM -14, CHO-K1 Ca antag 17, M1 antag 25, CHO-K1 Ca ag 0, CHRM1 PAM -12 and M1 ag -7.
Screening COc1ccc(C(CNC(=O)c2cccc(S(=O)(=O)Nc3ccc(F)cc3)c2)N2CCCC2)cc1 (stereo not drawn) returned CHO-K1 Ca PAM 19, CHO-K1 Ca antag 4, M1 antag -14, CHO-K1 Ca ag 2, CHRM1 PAM 7 and M1 ag -6.
`CCCCCCCCN1C(=O)[C@H](CC(=O)NCCCOCCCC)C[C@@]2(C(=O)OCC)CCCC=C12` gave CHO-K1 Ca PAM 12, CHO-K1 Ca antag -28 and CHO-K1 Ca ag -1.
CCOC(=O)C1(C)CCCN(C(=O)c2cccnc2)C1 (stereo not drawn) was read as CHO-K1 Ca PAM 2, CHO-K1 Ca antag -4, M1 antag -10, CHO-K1 Ca ag 1, CHRM1 PAM 4 and M1 ag -2.
For COc1ccc(C(C(=O)NCC2CCCO2)N(C(=O)CNC(=O)c2cccs2)c2ccccc2)cc1OC (stereo not drawn) the results were CHO-K1 Ca PAM -16, CHO-K1 Ca antag 24*, M1 antag 15, CHO-K1 Ca ag 0, CHRM1 PAM -9 and M1 ag -4.
`O=C(Nc1ccc2c(c1)[C@@H]1C[C@@H](CC(=O)N3CCOCC3)O[C@@H](CO)[C@@H]1O2)NC1CCCC1` gave CHO-K1 Ca PAM 12, CHO-K1 Ca antag -4, M1 antag -16, CHO-K1 Ca ag 1, CHRM1 PAM 6 and M1 ag -2.
`OCCNCc1c(OCc2ccc(Cl)cc2)ccc2ccccc12` gave CHO-K1 Ca PAM -32, CHO-K1 Ca antag -4, M1 antag 27, CHO-K1 Ca ag 24*, CHRM1 PAM -12 and M1 ag -6.
COc1ccc(-n2nc(C(=O)NCC(=O)N3CCN(c4ccccn4)CC3)c3ccccc3c2=O)cc1OC was read as CHO-K1 Ca PAM -12, CHO-K1 Ca antag 8, M1 antag 37*, CHO-K1 Ca ag 5, CHRM1 PAM -13 and M1 ag -5.
C[C@@H]1CN([C@H](C)CO)C(=O)CCCn2nncc2CO[C@H]1CN(C)Cc1ccccc1 was read as CHO-K1 Ca PAM -1, CHO-K1 Ca antag 2, M1 antag -11, CHO-K1 Ca ag 0, CHRM1 PAM 0 and M1 ag -6.
Screening CC[C@@H](C)[C@@H](CO)NC(=O)[C@H]1O[C@@H](n2cnc3c(N)ncnc32)[C@H](O)[C@@H]1O returned CHO-K1 Ca PAM 4, CHO-K1 Ca antag -15, M1 antag -30, CHO-K1 Ca ag 1, CHRM1 PAM 6 and M1 ag -2.
